According to ChEMBL document CHEMBL4296182, “CO-ADD screening of NIH NCI Diversity Set V”:
For part of these data: Entries with a potency or affinity are not part of this list.

How the values were obtained:
[1] = test system: Staphylococcus aureus; test: Antibacterial activity against Staphylococcus aureus MRSA ATCC 43300 (CO-ADD:GP_020); MIC in CAMBH media using NBS plates, by Resazurin F(560/590); type: functional; details: Concentration 20 uM, ASSAY_TEST Inhibition of Bacterial Growth, detection method Resazurin, Fluorescence (ex560/em590), MEDIA CAMHB, plate type 384well, CORNING #3640, time 18 hr
[2] = test system: Acinetobacter baumannii; test: Antibacterial activity against Acinetobacter baumannii ATCC 19606 (CO-ADD:GN_034); MIC in CAMBH media using NBS plates, by Resazurin F(560/590); type: functional; details: Concentration 20 uM, ASSAY_TEST Inhibition of Bacterial Growth, detection method Resazurin, Fluorescence (ex560/em590), MEDIA CAMHB, plate type 384well, CORNING #3640, time 18 hr
[3] = test system: Escherichia coli; test: Antibacterial activity against Escherichia coli ATCC 25922 (CO-ADD:GN_001); MIC in CAMBH media using NBS plates, by Resazurin F(560/590); type: functional; details: Concentration 20 uM, ASSAY_TEST Inhibition of Bacterial Growth, detection method Resazurin, Fluorescence (ex560/em590), MEDIA CAMHB, plate type 384well, CORNING #3640, time 18 hr
[4] = test system: Klebsiella pneumoniae; details: Concentration 20 uM; ASSAY_TEST Inhibition of Bacterial Growth; detection method Absorption (OD600); MEDIA CAMHB; plate type 384well; NBS; CORNING #3640; time 18 hr
[5] = test system: Candida albicans; details: 20 µM
[6] = test system: Cryptococcus neoformans; details: Concentration 20 uM; ASSAY_TEST Inhibition of Fungal Growth; detection method Resazurin; Absorption (OD600-OD570); plate type 384well; NBS; CORNING #3640

SMILES	Inhibition [1]	Inhibition [2]	Inhibition [3]	Inhibition [4]	Inhibition [5]	Inhibition [6]
COC(=O)C1(C(=O)OC)C2C(=O)C3C(C21)C3(C(=O)OC(C)(C)C)C(=O)OC(C)(C)C (stereo not given)	5.34%	-10.49%	12.49%	9.29%	0.63%	-1.86%
NC(=O)c1ccc(Cl)c2ccccc12	11.2%	-9.07%	13.67%	7.47%	6.64%	-4.82%
CN1CN(C)C(c2ccncc2)=C1c1ccncc1	5.44%	14.08%	-2.65%	0.75%	-0.59%	-1.9%
COc1cc(NC(C)=O)c2ncccc2c1Br	8.44%	-11.34%	10.55%	15.6%	6.33%	-16.73%
Cc1cccc2cc3cccc(C)c3nc12	-5.52%	-11.71%	-1.48%	1.32%	0.25%	-5.61%
Cc1ccc([N+](=O)[O-])cc1NC(=O)Nc1cccc(F)c1	33.45%	-10.69%	8.59%	12.62%	18.3%	-9.48%
Cc1oc2c(c(C)nn2-c2ccccc2)c(=O)c1Cl	-0.13%	-6.85%	7.16%	9.65%	14.3%	35.87%
CNc1ccc(/N=N/c2cc[n+]([O-])cc2C)cc1C	-1.07%	-11.34%	7.82%	8.63%	-0.41%	-28.56%
NC(=O)c1ccc(/N=N/c2c(O)c3ccccc3[nH]c2=O)cc1	1.45%	0.09%	1.38%	17.01%	24%	-1.63%
O=C(Nc1cc(-c2ccccc2)[nH]n1)c1ccc(Cl)cc1	11.18%	-15.73%	6.31%	6.21%	8.34%	-8.44%
CCOC(=O)C1CC(=O)c2cc(OC)c(OC)cc2C1 (stereo not given)	-2.55%	9.78%	7.27%	13.25%	3.32%	-12.53%
Cc1ccc(/N=N/c2c(N)nn(-c3ccccc3)c2N)cc1	4.28%	-1.05%	11.08%	11.62%	9.14%	-17.06%
O=C(O)Cc1ccc(/N=N/c2c(O)c(C(=O)O)cc3ccccc23)cc1	6.99%	6.89%	1.22%	11.34%	-4.81%	-5.37%
O=C(Nc1ccc(O)c(C(=O)O)c1)Oc1ccccc1	5.63%	12.9%	-6.34%	11.35%	5.9%	-2.46%
Nc1cc([N+](=O)[O-])ccc1Nc1ccc(O)cc1	-9.75%	-11.21%	0.26%	0.39%	3.23%	-0.22%
O=C(O)c1ccccc1C(=O)Nc1cccc([N+](=O)[O-])c1	-4.11%	-9.98%	-2.38%	3.82%	3.86%	-3.03%
Cc1cc(S)nc(S)n1	19.64%	-5.84%	8.34%	8.54%	-0.64%	-0.35%
Cc1ccc(Nc2ccc(N)cc2S(=O)(=O)O)cc1	11.37%	8.99%	-1.31%	9.09%	3.65%	-9.37%
OCC1(CO)COC2(CCCC2)N1	5.01%	0.7%	4.05%	19.67%	-1.93%	-8.24%
COC1OC2COC(c3ccccc3)OC2C(=O)C1NC(=O)c1ccccc1 (stereo not given)	8.72%	4.09%	10.65%	10.3%	2.12%	-18.55%
Cc1ccc(Nc2nnc(S)s2)cc1F	-5.24%	-6.73%	5.51%	11.86%	12.1%	17.67%
CCCCC(=O)N(CCC)CCC	2.53%	-12.7%	10.06%	7.98%	-2.94%	-14.22%
CC(=O)Oc1ccc(C(c2ccc(OC(C)=O)cc2)c2ccccn2)cc1 [BISACODYL]	25.36%	-9.02%	15.4%	14.3%	0.53%	-1.75%
CC(C)c1nc2c(=O)n(C)c(=O)n(C)c2[nH]1	10.47%	-19.52%	12.69%	-1.01%	-1.8%	-13.14%
COc1c(NC(C)=O)c2ccccc2c2ccccc12	12.56%	4.74%	1.88%	16.73%	5.3%	-2.59%
